Results from PubChem BioAssay AID624331 (National Center for Advancing Translational Sciences (NCATS), 2012).
Inconclusive results are not listed. Calls of active or inactive are those of the source. Calls follow the shape of the dose curve; as a rule, active = well fitted activation curve with a large enough effect; inconclusive = small, poorly fitted or top-dose-only effect; inactive = no such curve, though single readings can be large or run the other way.

Experiment: qHTS assay for re-activators of p53 using a Luc reporter: Hit Validation with no p53 Expressed; also: 0% is about no effect
Conditions: p53-null cells, luciferase reporter counter-screen; series mostly up to 46.1 µM; activity change, positive = activation: at the top concentration
Outline: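 Counter-screen of primary hits in a cell line not transfected with p53, in Opti-MEM with 10% FBS; compounds at several concentrations (10 mM stock, 1:5; top 46.1 µM in well), 24 h at 37 deg C, 5% CO2. Luminescence read after 10 min with Amplite reagent.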

Row | SMILES | activity change, positive = activation
1 | Cc1ccc(NC(=O)c2ccc(OC(=O)C(C)Oc3ccc(Cl)cc3C)cc2)cc1 (centres undefined) | 26.8% (inactive)
2 | CCN1CCN(/C=N/c2nc3c(s2)CCCC3)CC1 | -54% (inactive)
3 | O=C(c1cccs1)c1coc2ccc(O)cc12 | 31% (inactive)
4 | COCCSc1nnc(NC(=O)CCS(=O)(=O)c2ccccc2)s1 | -5.66% (inactive)
5 | COc1ccc(C(=O)C(CN2CCCC2)c2ccccc2)cc1 (centres undefined) | -66% (inactive)
6 | Oc1c(CN2CCOCC2)cc(COCc2ccccc2)c2cccnc12 | -61.3% (inactive)
7 | CC1CCN(C2=C(NS(=O)(=O)c3ccc(Br)cc3)C(=O)c3ccccc3C2=O)CC1 | 48% (inactive)
8 | CCOC(=O)CC(=O)Nc1ccc(C(=O)OCC)cc1 | -41.9% (inactive)
9 | COC(=O)CCC(=O)COc1ccccc1C#N | 18.7% (inactive)
10 | CCN(CC(=O)NCc1cccs1)c1ccc(S(=O)(=O)N2CCOCC2)cn1 | -11.2% (inactive)
11 | Cn1cc(Cl)c(C(=O)Nc2nc3ccccc3s2)n1 | 36.7% (inactive)
12 | O=C(CNC(=O)c1cccc(F)c1)N/N=C/c1cc(Br)ccc1OC(=O)/C=C/c1ccco1 | -30.7% (inactive)
13 | CCN1CCN(CC(=O)Nc2nc3ccc(C)cc3s2)CC1 | 15.7% (inactive)
14 | CCCOc1ccc(-c2cc3onc(-c4ccccc4)c3c(=O)n2C)cc1 | 1.56% (inactive)
15 | Cc1ccc(N2C(=O)c3ccccc3C2C(=O)c2cc(C)ccc2O)cc1 (centres undefined) | -38.5% (inactive)
16 | Cc1ccc(C(=O)NC(=C(Cl)Cl)S(=O)(=O)c2ccccc2)cc1 | -47% (inactive)
17 | CC1CCc2c(sc(NC(=O)C3=COCCO3)c2C(N)=O)C1 (centres undefined) | -11.5% (inactive)
18 | C=CCn1c(P(C)(=O)O)nc2ccccc21 | 36% (inactive)
19 | Cc1ccc2nc(-c3ccc(NC(=O)COC(=O)c4ccc(Br)o4)cc3)sc2c1 | -74.3% (inactive)
